# Experimental data from PubChem BioAssay (NCI).
# About 83,000 compounds went through this panel and 20% of them were active in at least one assay; those are over-represented in the sample as a whole.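 The endpoint reported here, percent growth, reads 100 for growth as untreated, 0 for no net growth and -100 for all cells dead.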 Values without a mark were called inactive. Active and inactive are the calls of the source.
# System: NCI-H522 lung
# Experiment: NCI-60 one-dose screen, 48 h (100 = growth as untreated, 0 = no growth, -100 = all killed)
# Conditions: 10 µM
# Procedure: Growth inhibition of the NCI-H522 human Non-Small Cell Lung tumor cell line is measured as a screen for anti-cancer activity. Cells are grown in 96 well plates and exposed to the test compound for 48 hours. Compounds are tested at a single concentration, which is 10^-5 M for most compounds. The reported endpoint is percent growth (GI% or GIPRCNT), where numbers from 0 - 100% represent growth inhibition, and numbers from -100% - 0 represent cell death. For example, a value of 40 represents 60% growth inhibition. A value of 0 means no net growth occurred over the course of the experiment. A value of -40 indicates 40% of cells at the beginning of the experiment died by the end of the experiment. A value of -100 means all cells are dead at the end of the experiment.
# NCI-60 Human Tumor Cell Lines Screen was performed using the standard one-dose NCI protocol, which is described in more detail at https://dtp.cancer.gov/discovery_development/nci-60/default.htm.
# Compounds with GIPRCNT values below 10 were considered active. Activity score was based on GIPRCNT using the following formula: […]
# Score is 0 for GIPRCNT values of 100 or above, 50 for GIPRCNT values of 0, and 100 for GIPRCNT values of -100.
row,SMILES,growth
1,C=CC[Se]C(=O)c1ccc(C(=O)[Se]CC=C)s1,-95.5% (active)
2,COc1cc2cc(C(=O)N3C[C@@H](CCl)c4c3cc(OC(=O)N3CCN(C)[C@@H]5CSSC[C@@H]53)c3ccccc43)[nH]c2c(OC)c1OC,-55.8% (active)
3,CC[C@]12C=CCN3CC[C@@]4(c5ccc(OC)cc5N(C)[C@H]4[C@@](O)(C(=O)OC)[C@@H]1OC(=O)CCC[P+](C1CCCCC1)(C1CCCCC1)C1CCCCC1)[C@@H]32,-82.2% (active)
4,CN(C)CCc1cn(C2CCC2)c2cccc(O)c12,83.6%
5,CC1=C(C=O)C2=C(C)C3(CC3)[C@@](C)(O)C(=O)C2=C1,-76.5% (active)
6,COC(=O)c1ccc(-n2cc(CCCN(CCNc3ccnc4cc(Cl)ccc34)C(=O)CCC(=O)O[C@@H]3O[C@@H]4OC5(C)CC[C@H]6[C@H](C)CC[C@@H]([C@H]3C)[C@@]46OO5)nn2)cc1,7.38% (active)
7,C[C@H]1[C@H](OC(=O)CCC(=O)N(CCCc2cn(-c3ccc([N+](=O)[O-])cc3)nn2)CCNc2ccnc3cc(Cl)ccc23)O[C@@H]2OC3(C)CC[C@H]4[C@H](C)CC[C@@H]1[C@@]24OO3,5.13% (active)
8,COc1ccc(OC)c(/C=C/C(=O)c2nc3ccccc3n2Cc2ccc(F)cc2)c1,-52.4% (active)
9,CCOP(=O)(CC(F)(F)C(F)(F)F)OCC,-77.3% (active)
10,C[C@H]1[C@@H](CC(=O)N[C@@H](Cc2coc3ccccc23)B(O)O)O[C@@H]2OC3(C)CC[C@H]4[C@H](C)CC[C@@H]1[C@@]24OO3,-74.5% (active)
11,CC1=C(COCCOC(=O)c2ccc(S(=O)(=O)F)cc2)C2=C(C)C3(CC3)[C@@](C)(O)C(=O)C2=C1,-72.2% (active)
12,O=C(NC([Se])=NC1CCCCC1)c1ccc2c(c1)OCO2,42.1%
13,CC(=O)Oc1ccccc1C(=O)NC([Se])=NC1CCCCC1,-95.7% (active)
14,O=C(/C=C/c1ccco1)c1nc2ccccc2n1Cc1ccc(Br)cc1,4.59% (active)
15,C[C@H]1[C@H](OC(=O)CCC(=O)N(CCCc2cn(-c3ccc(CN4CCOCC4)cc3)nn2)CCNc2ccnc3cc(Cl)ccc23)O[C@@H]2OC3(C)CC[C@H]4[C@H](C)CC[C@@H]1[C@@]24OO3,-22.3% (active)
16,CCOP(=O)(OCC)C(NC(C)=O)C(=O)SCCN (stereo not given),98.7%
17,COP(=O)(CC(F)(F)C(F)(F)F)OC,-71.5% (active)
18,O=C([Se]C1C=CCCC1)c1ccc(C(=O)[Se]C2C=CCCC2)s1 (stereo not given),-92.8% (active)
19,CCC[Se]C(=O)c1ccc(C(=O)[Se]CCC)s1,17.9%
20,O=C(/C=C/c1ccccc1)c1nc2ccccc2n1Cc1ccc(Br)cc1,-73.8% (active)

row,SMILES,growth
1,O=C(/C=C/c1cccc(Br)c1)c1nc2ccccc2n1Cc1ccc(Br)cc1,-53.4% (active)
2,O=C(/C=C/c1ccccc1Cl)c1nc2ccccc2n1Cc1ccc(F)cc1,-81.2% (active)
3,COC(=O)C[C@](O)(CCC(C)C)C(=O)O[C@H]1C(OC)=C[C@@]23CCCN2CCc2cc4c(cc2[C@@H]13)OCO4,-70% (active)
4,Cc1c2oc3c(C)ccc(C(=O)N[C@@H]4C(=O)N[C@H](C(C)C)C(=O)N5CCC[C@H]5C(=O)N(C)CC(=O)N(C)[C@@H](C(C)C)C(=O)OC4C)c3nc-2c(C(=O)N[C@@H]2C(=O)N[C@H](C(C)C)C(=O)N3CC(=O)C[C@H]3C(=O)N(C)CC(=O)N(C)[C@@H](C(C)C)C(=O)OC2C)c(N)c1=O (stereo not given in full),-38.6% (active)
5,COc1ccc(/C=C/C(=O)c2nc3ccccc3n2Cc2ccc(Br)cc2)cc1,76.4%
6,CC12CCC3(CCC(=O)NCCCNc4ccnc5cc(Cl)ccc45)[C@@](C)(OO[C@]3(C)O1)O2,-50.4% (active)
7,COc1cc2cc(C(=O)N3C[C@@H](CCl)c4c3cc(OC(=O)N3CCN(C(=O)CCC(=O)N5CCN(C)CC5)[C@@H]5CSSC[C@@H]53)c3ccccc43)[nH]c2c(OC)c1OC,-82.7% (active)
8,O=C(/C=C/c1ccc(Br)cc1)c1nc2ccccc2n1Cc1ccc(Br)cc1,-39.8% (active)
9,CC1=C(CCC=NNC(N)=O)C2=C(C)C3(CC3)[C@@](C)(O)C(=O)C2=C1,-90.4% (active)
10,COc1cc(OC)c(/C=C/C(=O)c2nc3ccccc3n2Cc2ccc(F)cc2)c(OC)c1,79.6%
11,COCCOCCOCCOc1ccc(-n2cc(CCCN(CCNc3ccnc4cc(Cl)ccc34)C(=O)CCC(=O)O[C@@H]3O[C@@H]4OC5(C)CC[C@H]6[C@H](C)CC[C@@H]([C@H]3C)[C@@]46OO5)nn2)cc1,1.23% (active)
12,C=CC[Se]C(=O)c1cncc(C(=O)[Se]CC=C)c1,-89.5% (active)
13,COC(=O)CCn1c(-c2ccc(-n3cc(-c4ccc(O[C@H]5O[C@@H]6OC7(C)CC[C@H]8[C@H](C)CC[C@@H]([C@H]5C)[C@@]68OO7)cc4)nn3)cc2)nc2ccccc21,-22.8% (active)
14,CC(C)C[C@H](NC(=O)CNC(=O)C[C@H]1O[C@@H]2OC3(C)CC[C@H]4[C@H](C)CC[C@@H]([C@H]1C)[C@@]24OO3)B(O)O,-73.8% (active)
15,CC[C@@]12CC(C(=O)OC)=C3Nc4cc5c(cc4[C@@]34CCN(C[C@H]3O[C@H]31)[C@@H]24)[C@@H]1[C@H](O5)[C@@H](O)[C@@]2(CC)CC(C(=O)OC)=C3Nc4cc(OC)ccc4[C@@]34CCN1[C@@H]24,2.96% (active)
16,O=C(/C=C/c1ccc(Cl)cc1Cl)c1nc2ccccc2n1Cc1ccc(F)cc1,76.2%
17,CC(C)N=C([Se])NC(=O)c1ccccc1,-77.7% (active)
18,COc1cc(OC)c(S(=O)(=O)N(CCCl)CCCl)cc1C(=O)/C=C/c1cc(OC)c(OC)c(OC)c1,-69.1% (active)
19,CCOC(=O)C1=C(Nc2ccccc2)C(=O)OC12C(=O)Nc1ccccc12 (stereo not given),96.5%
20,C=CCN=C([Se])NC(=O)c1ccc2c(c1)OCO2,105%
